Screening data from PubChem BioAssay.
TDP1 cell CPT: qHTS for Inhibitors of human tyrosyl-DNA phosphodiesterase 1 (TDP1): qHTS in cells in presence of CPT; chicken DT40 Tdp1-/-;hTDP1 cells + 20 nM CPT, ATP luminescence, 48 h; Potency, µM (top dose mostly 46.2 µM), for inactives: at the highest dose activity change, negative = growth inhibition, actives largely listed as inhibitors; actives 12% (n = 420,000); AID 686979, 2013; also: % is scaled to controls: 0 for no effect and ±100 for the full control effect; nearly all actives have a fitted effect of over 55% in size
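Chicken DT40 Tdp1-/- cells stably complemented with human TDP1 were seeded at 400 cells/well in medium containing 20 nM camptothecin, exposed to pin-transferred compounds, and grown at 37 °C for at least 48 hr. Viability was read as ATP luminescence.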
HepG2 tox: qHTS for Inhibitors of TGF-b: Cytotox Counterscreen | actives 0.76% (n = 410,000) | AID 588856, 2011 | HepG2 CAGA-GFP viability, ATP luminescence, 18 h | Potency, µM (series often up to 46.1 µM), for the others: at the top dose activity change, negative = cytotoxicity, usual class: cytotoxic
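HepG2 CAGA-GFP cells (1000/well, DMEM with 1% FBS) received compound, then TGF-beta at 500 pg/mL final, and were incubated 18 hours at 37 degrees C. Viability was read by CellTiter-Glo luminescence. Media-only wells were set as complete cell-killing and DMSO as no toxicity.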
TGFb SMAD3 inh: qHTS for Inhibitors of TGF-b. actives 1.2% (n = 410,000). Potency, µM (doses to about 46.1 µM), for inactives: at the highest dose activity, negative = inhibition, usual class: inhibitors. HepG2 CAGA-GFP TGF-b/SMAD3 reporter, GFP fluorescence, 18 h; TGF-beta stimulated, 500 pg/mL final; also: % is scaled to controls: 0 for no effect and ±100 for the full control effect; nearly all actives have a fitted effect of over 65% in size
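HEPG2 CAGA-GFP, 1000 cells/well; 2 h settle, 37 C; cpd via pin tool; TGF-b 500 pg/mL final; 18 h, 37 C; GFP imaging ex488/em500-530; %Activity normalised to -TGF-b and +DMSO controls; CRC fit, curve class.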
DT40 TDP1 no CPT: qHTS for Inhibitors of human tyrosyl-DNA phosphodiesterase 1 (TDP1): qHTS in cells in absence of CPT. DT40 Tdp1-/- hTDP1 cells, no CPT, ATP luminescence, 48 h. Potency, µM (highest dose often 46.2 µM), inactives show at the top dose activity change, negative = growth inhibition, most hits filed as inhibitors. actives 15% (n = 420,000); also: % is scaled to controls: 0 for no effect and ±100 for the full control effect; nearly all actives have a fitted effect of over 55% in size
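A cellular qHTS used chicken DT40 cells lacking endogenous Tdp1 but carrying stably transfected human TDP1. Compounds were applied without camptothecin, and cell growth kinetics were judged by ATP-dependent luminescence after ≥48 hr.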
S2 tox: Viability Counterscreen for Primary qHTS for Inhibitors of ATXN expression | S2 cells (HEK-293 line with an ATXN2-luciferase reporter) viability, CellTiter-Fluor protease fluorescence, 24 h | Potency, µM (titrated, usually from 56.7 µM), actives largely listed as cytotoxic | actives 0.49% (n = 400,000); also: nearly all actives have a fitted effect of over 40% in size
ATXN2 expr inh: Primary qHTS for Inhibitors of ATXN expression. HEK-293 ATXN2-luciferase reporter, luminescence, 24 h. Potency, µM (doses to about 57 µM), for inactives: at the top dose activity change, negative = inhibition, actives largely listed as inhibitors. actives 0.72% (n = 360,000). AID 1745845, 2022; also: % is scaled to controls: 0 for no effect and ±100 for the full control effect; nearly all actives have a fitted effect of over 55% in size
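qHTS (up to 57 uM final) was run with 24 h compound exposure of reporter cells at 37 °C. Each well was multiplexed: SteadyGlo luminescence measured ATXN2-luciferase expression after a fluorogenic Gly-Phe-AFC viability readout (25 uM final).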
* = called active by the depositor; [ ] = remark or other dose. Hits are enriched below; roughly 17% of the tested compounds scored in any of these assays. Calls follow the shape of the dose curve; as a rule, active = well fitted curve in the direction sought with a large enough effect; inconclusive = small, poorly fitted or top-dose-only effect, or another doubt; inactive = no such curve, though single readings can be large; an effect the other way counts as inactive or inconclusive. Potency is read from the fitted curve at half-maximal effect.

What do the screens show for `COCC(C)NC(=O)/C=C/c1ccc(OC)cc1` (stereo not drawn)?
TDP1 cell CPT: 4.0%; HepG2 tox: 15.8%; TGFb SMAD3 inh: 9.3%; DT40 TDP1 no CPT: 4.6%; S2 tox: inactive

What do the screens show for `CC1CCN(CC(=O)Nc2ccccc2-c2ccccc2)CC1`?
TDP1 cell CPT: 18.4µM*; HepG2 tox: -14.6%; TGFb SMAD3 inh: inconclusive; DT40 TDP1 no CPT: inconclusive; S2 tox: inactive; ATXN2 expr inh: -1.1%

How did CN(C)c1ccc(S(=O)(=O)N2CCCCC2)cc1NC(=O)C1CSC2(C)CCC(=O)N12 (stereo not drawn) do in these assays?
TDP1 cell CPT: -24.9%; HepG2 tox: -9.3%; TGFb SMAD3 inh: -11.8%; DT40 TDP1 no CPT: 25.9µM*; S2 tox: inactive; ATXN2 expr inh: 6.3%

Results for Cc1cc(Cl)ccc1OCC(=O)Nc1cccc(S(=O)(=O)NC2=NCCCCC2)c1 ?
TDP1 cell CPT: 11.6µM*; HepG2 tox: -26.5%; TGFb SMAD3 inh: inconclusive; DT40 TDP1 no CPT: 18.4µM*; S2 tox: inactive; ATXN2 expr inh: -13.7%

What do the screens show for `Cc1cccc(-n2c(-c3ccccc3)c[nH]c2=S)c1C`?
TDP1 cell CPT: inconclusive; HepG2 tox: -1.3%; TGFb SMAD3 inh: inconclusive; DT40 TDP1 no CPT: 11.6µM*; S2 tox: inactive; ATXN2 expr inh: 7.7%

What do the screens show for `COc1ccc(-c2cc(C(F)(F)F)n3nc(C(=O)O)c(Cl)c3n2)cc1OC`?
TDP1 cell CPT: 16.1%; HepG2 tox: 3.1%; TGFb SMAD3 inh: 13.5%; DT40 TDP1 no CPT: -10.3%

Results for CS(=O)(=O)N(Cc1ccc(Cl)cc1)c1ccc(C(=O)N/N=C/c2cc3ccccc3nc2Cl)cc1 ?
TDP1 cell CPT: inconclusive; HepG2 tox: 24.0%; TGFb SMAD3 inh: 10.9%; DT40 TDP1 no CPT: 23.1µM*; S2 tox: inactive; ATXN2 expr inh: -15.4%

What do the screens show for `CCN(c1ccccc1)c1cc(C)nc2nc(C)nn12`?
TDP1 cell CPT: -20.4%; HepG2 tox: -12.0%; TGFb SMAD3 inh: -1.1%; DT40 TDP1 no CPT: -18.0%; S2 tox: inactive; ATXN2 expr inh: -4.4%

Results for Cc1cccc(N2CCN(C(=O)c3ccc4c(Cl)c5c(nc4c3)CCCC5)CC2)c1C ?
TDP1 cell CPT: 18.4µM*; HepG2 tox: -7.7%; TGFb SMAD3 inh: inconclusive; DT40 TDP1 no CPT: inconclusive; S2 tox: inactive; ATXN2 expr inh: -20.6%

How did O=c1[nH]c(CN2CCCC2)nc2sc3c(c12)CCC3 do in these assays?
TDP1 cell CPT: -28.3%; HepG2 tox: -0.5%; TGFb SMAD3 inh: -2.8%; DT40 TDP1 no CPT: -1.4%; S2 tox: inactive; ATXN2 expr inh: -7.3%

How did CCCN1CCN(CCCNC(=O)c2ccc3c(c2)sc2nc(-c4ccc(OC)cc4)cn23)CC1 do in these assays?
TDP1 cell CPT: 1.46µM*; HepG2 tox: -18.6%; TGFb SMAD3 inh: 3.4%; DT40 TDP1 no CPT: 1.03µM*

Results for Cc1csc2nc(-c3cccc(NC(=O)c4cccc(F)c4)c3)cn12 ?
TDP1 cell CPT: 18.4µM*; HepG2 tox: -40.3%; TGFb SMAD3 inh: inconclusive; DT40 TDP1 no CPT: 18.4µM*; S2 tox: inactive; ATXN2 expr inh: inconclusive

What do the screens show for `NC(=O)c1ccccc1OCc1nnc(-c2ccccc2Br)o1`?
TDP1 cell CPT: 23.1µM*; HepG2 tox: -6.1%; TGFb SMAD3 inh: -0.1%; DT40 TDP1 no CPT: 29.1µM*; S2 tox: inactive; ATXN2 expr inh: 0.0%

How did CCn1c(SCC(=O)Nc2ccc(OC)c(OC)c2)nnc1-c1cccs1 do in these assays?
TDP1 cell CPT: -17.0%; HepG2 tox: 11.3%; TGFb SMAD3 inh: -24.3%; DT40 TDP1 no CPT: -15.8%; S2 tox: inactive; ATXN2 expr inh: 1.3%

What do the screens show for `Cc1nnc(-c2cccc(Br)c2)c2cn(-c3ccccc3)nc12`?
TDP1 cell CPT: 23.1µM*; HepG2 tox: -17.1%; TGFb SMAD3 inh: -0.8%; DT40 TDP1 no CPT: inconclusive; S2 tox: inactive; ATXN2 expr inh: -5.8%

Results for COc1ccc(C(=O)NCCN2CCCC2)cc1[N+](=O)[O-] ?
TDP1 cell CPT: 3.9%; HepG2 tox: -1.4%; TGFb SMAD3 inh: 19.2%; DT40 TDP1 no CPT: 3.1%; S2 tox: inactive; ATXN2 expr inh: 4.0%

How did CCn1cc(C(=O)N(C)c2ccc(C(C)C)cc2)c2cc(OC)c(OC)cc2c1=O do in these assays?
TDP1 cell CPT: inconclusive; HepG2 tox: -17.6%; TGFb SMAD3 inh: -10.1%; DT40 TDP1 no CPT: 18.4µM*; S2 tox: inactive; ATXN2 expr inh: -27.3%

What do the screens show for `CCn1cc(C2=NC(C(C)C)CO2)c2ccccc21` (stereo not drawn)?
TDP1 cell CPT: -20.1%; HepG2 tox: -93.7%; TGFb SMAD3 inh: 2.3%; DT40 TDP1 no CPT: -25.2%; S2 tox: inactive; ATXN2 expr inh: 7.1%

How did CCNc1cc(NC2CCC(O)CC2)nc(Nc2ccc3c(ccn3Cc3ccccc3)c2)n1 (stereo not drawn) do in these assays?
ATXN2 expr inh: -18.6%

How did CCCCc1ncc(CN2CCC(n3nccc3NC(=O)c3ccccc3OC)CC2)[nH]1 do in these assays?
TDP1 cell CPT: inconclusive; HepG2 tox: -9.1%; TGFb SMAD3 inh: -2.2%; DT40 TDP1 no CPT: 14.6µM*; S2 tox: inactive; ATXN2 expr inh: 0.8%

How did C#CCNC(=O)C1=C[C@@H](c2ccc(C(F)(F)F)cc2)[C@H](CCCO)[C@@H](OCC)O1 do in these assays?
TDP1 cell CPT: 23.1µM*; HepG2 tox: 5.8%; TGFb SMAD3 inh: 2.1%; DT40 TDP1 no CPT: inconclusive; S2 tox: inactive; ATXN2 expr inh: 0.9%

What do the screens show for `Cc1cc(Br)cn2c(Cc3ccccc3)c(-c3ccccc3)nc12`?
TDP1 cell CPT: 29.1µM*; HepG2 tox: -13.9%; TGFb SMAD3 inh: -29.6%; DT40 TDP1 no CPT: inconclusive; S2 tox: inconclusive; ATXN2 expr inh: 18.4%

What do the screens show for `CCCNC(=O)c1cn(CC)c2cc(N3CCN(C(=O)c4ccco4)CC3)c(F)cc2c1=O`?
TDP1 cell CPT: inconclusive; HepG2 tox: -18.2%; TGFb SMAD3 inh: -2.3%; DT40 TDP1 no CPT: 20.6µM*; S2 tox: inactive
